The source of these data is PubChem BioAssay (NCATS).

Several values for one entry are separate records, joined by “and”; a condition that tells them apart may be missing. Equal entries are not always repeated. Records with an inconclusive call do not appear. Activity calls are given as the source filed them. The call rests on the fitted dose curve; in most records, active means well fitted inhibition curve with a large enough effect; inconclusive means small, poorly fitted or top-dose-only effect; inactive means flat fitted curve, though single readings scatter.

Assay [1] has as its system HEK293. In words: Cytotoxic Profiling of Annotated Libraries Using Quantitative High-Throughput Screening (AID 1296008). Further: potency means the concentration at half of the fitted maximal effect. On max response: on the % scale 0 is the no-effect control and ±100 the full control effect. Particulars: Five cell lines viability, CellTiter-Glo ATP luminescence, 48-72 h; max response: stronger effect = lower value. The method, boiled down: (§1)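 Compounds were pin-transferred onto cells and incubated 48 or 72 hr at 37 degree Celsius, 95% humidity. CellTiter-Glo was added, plates sat 10 min at room temperature, then ATP-coupled luminescence was imaged as the viability read-out.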
Background: Cellular ATP, detected with luciferase, serves as a proxy for viable cell number.

Assay [2] concerns HaCat. The description is as above. Particulars: Five cell lines viability, CellTiter-Glo ATP luminescence, 48-72 h; max response: stronger effect = lower value. The essentials: as §1
Assay [3] relates to KB-3-1. Described as above. To be noted: Five cell lines viability, CellTiter-Glo ATP luminescence, 48-72 h; max response: stronger effect = lower value. The method, boiled down: as §1
The subject of assay [4] is CRL-7250. The assay is described as above. To be noted: Five cell lines viability, CellTiter-Glo ATP luminescence, 48-72 h; max response: stronger effect = lower value. The essentials: as §1
Assay [5] deals with NIH3T3. Described as above. To be noted: Five cell lines viability, CellTiter-Glo ATP luminescence, 48-72 h; max response: stronger effect = lower value. The essentials:
as §1

The subject of assay [6] is HACAT. The experiment in a line: qHTS assay to identify novel small-molecules to repurpose for Merkel cell carcinoma treatment (AID 1296009). To be noted: MCC and control cell lines, CellTiter-Glo viability, 72 h; at 44.8 µM (top of the series) unless noted. The essentials: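 Cells exposed to NPC (8-point) and MIPE (11-point) compound dilutions for 72 hr at 37 degree celsius; viability read by CellTiter-Glo luminescence, normalized to no-cell and DMSO in-plate controls.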
In general terms: In qHTS, concentration-response curves come from the screen itself.
Further: nearly all actives have a fitted effect of over 60% in size.

In the case of `NC(=O)c1nnn(Cc2cc(Cl)c(C(=O)c3ccc(Cl)cc3)c(Cl)c2)c1N`, the Potency in assay [1] was 20.9 µM (active). The max response is -5.54% (inactive) in assay [2] and -25.7% (inactive) in assay [3].
Consider `Cc1nn(Cc2ccccc2Cl)c(C)c1CN(C)CC(O)COc1ccc(Cl)cc1` (stereo unspecified), for which the Potency in assay [1] is 18.7 µM (active).
For the compound `C[C@H]1[C@H](O)O[C@@H]2O[C@@]3(C)CC[C@@H]4[C@H](C)CC[C@@H]1[C@@]24OO3`, the Potency was 3.32 µM (active) in assay [1] and 20.9 µM (active) in assay [3]. Further, the max response in assay [2] is -7.84% (inactive).
In the case of `CCN(CCO)CCCOc1ccc2c(Nc3cc(CC(=O)Nc4cccc(F)c4)[nH]n3)ncnc2c1`, the figures for the max response in assay [4], in assay [3] and in assay [5] were -19.9% (inactive), -29.8% (inactive) and -28.4% (inactive), respectively.
Regarding `NC1(C(=O)N[C@@H](CCO)c2ccc(Cl)cc2)CCN(c2ncnc3[nH]ccc23)CC1`, the Potency in assay [1] is 469 nM (active) and 517 nM (active). Also, the max response is -16.7% (inactive) in assay [2]; -18% (inactive) and -7.12% (inactive) in assay [3]; -1.34% (inactive) in assay [5]. Besides, in assay [5], the result was inactive.
For `O=C1NC(=O)C(=Cc2ccc(-c3ccc(F)cc3O)o2)S1`, the max response is -7.89% (inactive) in assay [4], -35.3% (inactive) in assay [2] and -4.39% (inactive) in assay [5].
As for `NS(=O)(=O)c1ccc(Nc2nc(OCC3CCCCC3)c3[nH]cnc3n2)cc1`, the Potency in assay [1] is 18.4 µM (active); in assay [3] it was 14.8 µM (active). The max response in assay [2] was -17.9% (inactive).
Take `O=C(Nc1cccc2c(=O)cc(-c3nn[nH]n3)oc12)c1ccc(OCCCCc2ccccc2)cc1`: the Potency in assay [1] was 18.7 µM (active). In addition, the result in assay [2] and in assay [6] was inactive. Besides, the max response is -16.8% (inactive) in assay [3] and -4.19% (inactive) in assay [5].
Consider `Cn1c(=O)c(Oc2ccc(F)cc2F)cc2cnc(NC3CCOCC3)nc21`, for which the figures for the max response in assay [4], in assay [3] and in assay [5] were -20.5% (inactive), -6.47% (inactive) and -13.2% (inactive), respectively.
On to `CC(C)(C)c1[nH]cnc1C=c1[nH]c(=O)c(=Cc2ccccc2)[nH]c1=O`, for which the Potency in assay [4] is 0.0038 µM (active); in assay [3] it was 2.41e-05 µM (active). For the same compound, the max response in assay [5] is -78.6% (inactive).
On to `CC(C)(O)CC(=O)NCCn1ccc2ncnc(Nc3ccc(Oc4cccc(C(F)(F)F)c4)c(Cl)c3)c21`, for which the Potency is 16.6 µM (active) in assay [1]; 372 nM (active) and 3.66 µM (active) in assay [2].
For the compound `CNC1CCC(N(Cc2cccc(-c3ccncc3)c2)C(=O)c2sc3ccccc3c2Cl)CC1` (stereo unspecified), the Potency in assay [1] was 8.33 µM (active) and 7.31 µM (active).
For the compound `CN1CC(=O)NC1=NC(=O)Nc1cccc(Cl)c1`, the max response in assay [4] is -9.31% (inactive); in assay [3], 5.76% (inactive); in assay [5] it was -5.12% (inactive).
Consider `N=C1SC(=Cc2ccc(-c3ccc4c(c3)C(=O)NC4=O)o2)C(=O)N1c1ccc(Br)cc1`, for which the figures for the max response in assay [1] and in assay [5] were 1.89% (inactive) and 1.79% (inactive), respectively. The call in assay [2], in assay [3] and in assay [6] was inactive.
As for `CC(C)C[C@@H](C(=O)N[C@H](C(=O)OC1CCCC1)c1ccccc1)[C@H](O)C(=O)NO`, in assay [1], the Potency is 18.7 µM (active).
As to `O=C(O)Cc1cccc(OCCCN(Cc2cccc(C(F)(F)F)c2Cl)CC(c2ccccc2)c2ccccc2)c1`, the Potency in assay [1] was 16.6 µM (active).
In the case of `COc1cc2nc(-c3cc(F)ccc3O)nc(N[C@@H]3CNC[C@@H]3C(C)(C)O)c2cc1OC`, the Potency in assay [1] was 14.8 µM (active); in assay [2], 26.4 µM (active); in assay [3] it was 16.6 µM (active).
On to `CCc1cc(-c2n[nH]c(C)c2-c2ccc3c(c2)OCCO3)c(O)cc1O`, for which the results for the Potency in assay [1], in assay [2] and in assay [5] were 11.8 µM (active), 7.43 µM (active) and 8.33 µM (active), respectively.
For the compound `C[C@@H](O[C@H]1OCCN(Cc2n[nH]c(=O)[nH]2)[C@@H]1c1ccc(F)cc1)c1cc(C(F)(F)F)cc(C(F)(F)F)c1`, the values for the Potency in assay [1] and in assay [3] were 20.9 µM (active) and 26.4 µM (active), respectively. Further, the max response in assay [2] is -38.5% (inactive); in assay [5] it was -21.1% (inactive).
On to `CCC(C)SSc1ncc[nH]1` (stereo unspecified), for which the max response in assay [4] was -3.49% (inactive); in assay [5], -14.8% (inactive). The compound was classed as inactive in assay [2] and in assay [6].
Regarding `Nc1ccn([C@@H]2O[C@H](CO)[C@@H](O)[C@H]2O)c(=O)n1`, in assay [1], the max response was -76.5% (inactive). In addition, the Potency in assay [2] is 29.6 µM (active); in assay [5], 0.526 µM (active).
As to `CCC(=C(CC)c1ccc(O)cc1)c1ccc(O)cc1`, the max response in assay [4] is 2.3% (inactive); in assay [5], -12.1% (inactive). For the same compound, the call in assay [2] and in assay [6] was inactive.
In the case of `CN(C)N=Nc1nc[nH]c1C(N)=O`, the Potency in assay [1] was 3.72 µM (active); in assay [2], 18.7 µM (active); in assay [3], 4.69 µM (active). In assay [5], the max response was -2.97% (inactive).
Turning to `CN(C(Cc1ccc(OS(=O)(=O)c2cccc3cnccc23)cc1)C(=O)N1CCN(c2ccccc2)CC1)S(=O)(=O)c1cccc2cnccc12` (stereo unspecified), the figures for the max response in assay [4], in assay [3] and in assay [5] were 0.636% (inactive), -3.12% (inactive) and -12.5% (inactive), respectively.
`CCCC1OC2C[C@@H]3[C@H]4CCC5=CC(=O)C=C[C@]5(C)[C@H]4C(O)C[C@]3(C)[C@]2(C(=O)CO)O1` (stereo partly specified): the values for the max response in assay [4], in assay [3] and in assay [5] were -14.4% (inactive), -2.26% (inactive) and -21.2% (inactive), respectively.
